Reference: PubChem BioAssay AID2284363 (EPA ToxCast)
Active and inactive are the calls of the source. The calls were made as follows: active = hit-call score of the fitted dose curve at least 0.9, where 1 is the maximum; inactive = score below 0.9.

Target: Nuclear factor erythroid 2-related factor 2 (Homo sapiens) (UniProt Q16236)
Assay: ERF_US_NR_hNFE2L2: Eurofins (ERF) Cell Based Nuclear Translocation LeadHunter Assay for human Transcription Factor Keap1-Nrf2 Agonism
Experimental: ERF_US_NR_hNFE2L2 is a cell-based, single-readout assay that uses extracted gene-proteins in a cell-line assay. Measurements were taken 6 hours after chemical dosing in a 384-well plate. See Keap1-Nrf2 Human Transcription Factor Cell Based Agonist Nuclear Translocation Assay, DiscoverX.ERF_US_NR_hNFE2L2 is an assay component calculated from the ERF_US_NR_hNFE2L2 assay. It is designed to measure protein fragment complementation using a type of binding reporter as detected by chemiluminescence with fluorimetry technology.Data from the assay component ERF_US_NR_hNFE2L2 was analyzed at the assay endpoint, ERF_US_NR_hNFE2L2, in the positive analysis fitting direction relative to DMSO as the negative control and baseline of activity. Using a type of binding reporter, gain-of-signal activity can be used to understand changes in binding as they relate to gene NFE2L2. To generalize the intended target to other relatable targets, this assay endpoint is annotated to the dna binding intended target family, where the subfamily is basic leucine zipper.
Cells were seeded in a total volume of 20 uL into white walled, 384-well microplates and incubated at 37C overnight prior to testing.For agonist determination, cells were incubated with sample to induce response. […] The results are expressed as a percent efficacy relative to the maximum response of the control ligand.

Chain of Nuclear factor erythroid 2-related factor 2 (Homo sapiens) (Q16236 whole entry, looked up): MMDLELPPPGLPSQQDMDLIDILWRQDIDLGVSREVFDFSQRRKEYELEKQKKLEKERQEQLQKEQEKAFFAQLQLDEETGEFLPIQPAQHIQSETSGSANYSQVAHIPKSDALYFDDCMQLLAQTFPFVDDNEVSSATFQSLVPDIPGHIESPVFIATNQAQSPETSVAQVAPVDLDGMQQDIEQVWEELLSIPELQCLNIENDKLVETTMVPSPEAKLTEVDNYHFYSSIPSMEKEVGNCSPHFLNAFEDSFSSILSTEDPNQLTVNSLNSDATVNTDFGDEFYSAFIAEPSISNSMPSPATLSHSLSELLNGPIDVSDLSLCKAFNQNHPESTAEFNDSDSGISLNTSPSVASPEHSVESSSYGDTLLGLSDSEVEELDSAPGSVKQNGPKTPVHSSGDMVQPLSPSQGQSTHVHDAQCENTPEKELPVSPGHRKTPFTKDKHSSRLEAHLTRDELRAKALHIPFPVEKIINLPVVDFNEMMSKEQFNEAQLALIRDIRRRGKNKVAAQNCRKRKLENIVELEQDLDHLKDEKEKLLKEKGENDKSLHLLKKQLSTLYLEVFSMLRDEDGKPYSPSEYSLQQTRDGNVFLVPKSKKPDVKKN

SMILES | AC50 | outcome
CC(C)(C)c1cc(O)ccc1O | 12.2 µM (active) | –
CCNS(=O)(=O)C(F)(F)C(F)(F)C(F)(F)C(F)(F)C(F)(F)C(F)(F)C(F)(F)C(F)(F)F | – | inactive
